The values below come from ChEMBL document CHEMBL2218924, “A broad activity screen in support of a chemogenomic map for kinase signalling research and drug discovery” (Biochem J, 2013).

The target of assay [1] is T1, Dual specificity mitogen-activated protein kinase kinase 6 (Homo sapiens) (UniProt P52564).
T1 sequence (whole entry): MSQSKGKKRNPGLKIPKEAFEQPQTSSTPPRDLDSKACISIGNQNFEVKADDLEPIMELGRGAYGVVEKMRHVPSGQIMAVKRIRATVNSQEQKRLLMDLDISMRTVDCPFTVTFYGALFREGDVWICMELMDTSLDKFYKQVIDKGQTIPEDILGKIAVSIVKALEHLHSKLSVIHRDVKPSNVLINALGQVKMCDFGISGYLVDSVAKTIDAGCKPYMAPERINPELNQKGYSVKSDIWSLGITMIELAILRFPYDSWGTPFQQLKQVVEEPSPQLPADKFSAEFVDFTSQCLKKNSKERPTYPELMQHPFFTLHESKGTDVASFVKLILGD
The note with it: at 1 µM.

Assay [2] has as its target T1, Dual specificity mitogen-activated protein kinase kinase 6 (Homo sapiens). The note with it: at 10 µM.
Assay [3] has as its target T2, Dual specificity mitogen-activated protein kinase kinase 7 (Homo sapiens) (UniProt O14733).
T2 sequence (whole entry): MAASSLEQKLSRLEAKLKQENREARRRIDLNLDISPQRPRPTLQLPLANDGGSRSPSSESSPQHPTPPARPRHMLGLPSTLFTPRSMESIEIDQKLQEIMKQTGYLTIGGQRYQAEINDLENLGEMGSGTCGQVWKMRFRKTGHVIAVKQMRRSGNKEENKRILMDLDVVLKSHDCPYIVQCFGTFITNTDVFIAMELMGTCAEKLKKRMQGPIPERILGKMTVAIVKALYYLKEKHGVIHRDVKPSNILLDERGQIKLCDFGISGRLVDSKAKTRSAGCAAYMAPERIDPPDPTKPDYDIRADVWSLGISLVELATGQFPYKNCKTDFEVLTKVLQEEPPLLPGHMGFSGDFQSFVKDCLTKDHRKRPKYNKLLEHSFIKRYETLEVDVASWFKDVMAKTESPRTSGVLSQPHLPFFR
The note with it: at 1 µM.

Assay [4] concerns the target T2, Dual specificity mitogen-activated protein kinase kinase 7 (Homo sapiens). The note with it: at 10 µM.
Assay [5] addresses Myosin light chain kinase, smooth muscle (Homo sapiens) (UniProt Q15746). The note with it: at 1 µM.
Assay [6] shares this target. The note with it: at 10 µM.
Assay [7] deals with Mitogen-activated protein kinase kinase kinase 9 (Homo sapiens) (UniProt P80192). The note with it: at 1 µM.
Assay [8] has the same target. The note with it: at 10 µM.
Assay [9] concerns the target Serine/threonine-protein kinase MRCK alpha (Homo sapiens) (UniProt Q5VT25). The note with it: at 1 µM.
The target is the same in assay [10]. The note with it: at 10 µM.
Assay [11] has as its target Serine/threonine-protein kinase MRCK beta (Homo sapiens) (UniProt Q9Y5S2). The note with it: at 1 µM.
Assay [12] has the same target. The note with it: at 10 µM.
Assay [13] concerns the target Ribosomal protein S6 kinase alpha-5 (Homo sapiens) (UniProt O75582). The note with it: at 1 µM.
For assay [14] the target is unchanged. The note with it: at 10 µM.
Assay [15] concerns the target Ribosomal protein S6 kinase alpha-4 (Homo sapiens) (UniProt O75676). The note with it: at 1 µM.
Assay [16] has the same target. The note with it: at 10 µM.
Assay [17] concerns the target SRSF protein kinase 3 (Homo sapiens) (UniProt Q9UPE1). The note with it: at 1 µM.
Assay [18] has the same target. The note with it: at 10 µM.
Assay [19] deals with T3, Serine/threonine-protein kinase 4 (Homo sapiens) (UniProt Q13043).
T3 sequence (whole entry): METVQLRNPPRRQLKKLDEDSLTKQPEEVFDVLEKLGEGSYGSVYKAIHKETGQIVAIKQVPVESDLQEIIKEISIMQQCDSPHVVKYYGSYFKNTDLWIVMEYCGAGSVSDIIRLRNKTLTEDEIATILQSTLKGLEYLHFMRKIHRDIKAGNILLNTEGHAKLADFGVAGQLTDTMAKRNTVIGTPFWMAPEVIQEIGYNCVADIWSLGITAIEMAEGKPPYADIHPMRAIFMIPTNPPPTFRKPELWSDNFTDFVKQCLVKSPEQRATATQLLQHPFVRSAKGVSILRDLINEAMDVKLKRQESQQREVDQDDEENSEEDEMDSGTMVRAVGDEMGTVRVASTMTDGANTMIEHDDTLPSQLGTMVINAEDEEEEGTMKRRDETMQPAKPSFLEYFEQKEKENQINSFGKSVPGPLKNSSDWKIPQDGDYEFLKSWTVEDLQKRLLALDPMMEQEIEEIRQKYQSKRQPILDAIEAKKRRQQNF
The note with it: at 1 µM.

The target of assay [20] is T3, Serine/threonine-protein kinase 4 (Homo sapiens). The note with it: at 10 µM.

Structures are written as SMILES.

Chain of Serine/threonine-protein kinase MRCK alpha (Homo sapiens) (Q5VT25 whole entry): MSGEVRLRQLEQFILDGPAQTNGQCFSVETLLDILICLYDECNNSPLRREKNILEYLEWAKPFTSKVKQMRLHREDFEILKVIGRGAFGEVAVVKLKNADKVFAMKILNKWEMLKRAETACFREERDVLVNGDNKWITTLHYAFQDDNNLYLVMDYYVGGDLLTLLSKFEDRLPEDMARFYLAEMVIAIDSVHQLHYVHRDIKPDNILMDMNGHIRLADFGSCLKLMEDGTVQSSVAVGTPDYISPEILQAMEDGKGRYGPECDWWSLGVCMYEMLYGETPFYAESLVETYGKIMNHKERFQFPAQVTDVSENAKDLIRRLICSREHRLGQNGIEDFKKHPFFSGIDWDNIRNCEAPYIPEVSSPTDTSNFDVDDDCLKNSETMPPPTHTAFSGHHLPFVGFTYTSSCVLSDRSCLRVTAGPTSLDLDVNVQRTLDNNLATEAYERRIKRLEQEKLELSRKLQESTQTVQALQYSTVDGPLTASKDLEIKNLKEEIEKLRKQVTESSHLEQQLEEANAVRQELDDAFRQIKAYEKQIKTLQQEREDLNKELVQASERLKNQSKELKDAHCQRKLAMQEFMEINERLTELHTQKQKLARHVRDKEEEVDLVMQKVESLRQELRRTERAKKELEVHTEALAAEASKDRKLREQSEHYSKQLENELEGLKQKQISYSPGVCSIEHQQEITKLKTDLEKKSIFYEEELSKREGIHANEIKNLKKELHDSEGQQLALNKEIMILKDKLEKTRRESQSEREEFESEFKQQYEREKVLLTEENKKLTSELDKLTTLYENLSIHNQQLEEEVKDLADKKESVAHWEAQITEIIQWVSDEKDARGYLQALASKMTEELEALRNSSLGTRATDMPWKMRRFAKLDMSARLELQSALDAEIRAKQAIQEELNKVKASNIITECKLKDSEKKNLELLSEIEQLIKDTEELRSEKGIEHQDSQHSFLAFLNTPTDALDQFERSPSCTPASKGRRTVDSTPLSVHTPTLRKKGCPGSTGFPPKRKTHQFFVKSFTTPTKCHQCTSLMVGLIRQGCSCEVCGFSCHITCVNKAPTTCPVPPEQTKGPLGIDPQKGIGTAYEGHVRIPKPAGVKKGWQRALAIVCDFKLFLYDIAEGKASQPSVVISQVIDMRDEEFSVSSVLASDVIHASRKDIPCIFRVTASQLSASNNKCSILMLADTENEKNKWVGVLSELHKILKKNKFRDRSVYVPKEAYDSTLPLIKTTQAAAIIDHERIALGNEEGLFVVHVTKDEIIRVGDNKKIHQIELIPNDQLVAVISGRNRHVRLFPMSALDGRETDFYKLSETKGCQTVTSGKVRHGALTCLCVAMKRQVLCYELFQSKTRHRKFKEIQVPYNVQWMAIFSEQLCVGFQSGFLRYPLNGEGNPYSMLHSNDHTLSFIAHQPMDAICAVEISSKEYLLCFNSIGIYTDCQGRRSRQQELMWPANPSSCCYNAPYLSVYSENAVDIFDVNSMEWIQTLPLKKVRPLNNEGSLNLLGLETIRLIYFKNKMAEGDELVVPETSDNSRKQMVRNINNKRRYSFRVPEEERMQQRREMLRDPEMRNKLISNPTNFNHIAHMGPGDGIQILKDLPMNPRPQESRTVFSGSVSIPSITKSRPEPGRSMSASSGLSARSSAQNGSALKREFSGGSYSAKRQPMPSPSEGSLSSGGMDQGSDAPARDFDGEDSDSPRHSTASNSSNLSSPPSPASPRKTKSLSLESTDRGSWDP
Chain of SRSF protein kinase 3 (Homo sapiens) (Q9UPE1 whole entry): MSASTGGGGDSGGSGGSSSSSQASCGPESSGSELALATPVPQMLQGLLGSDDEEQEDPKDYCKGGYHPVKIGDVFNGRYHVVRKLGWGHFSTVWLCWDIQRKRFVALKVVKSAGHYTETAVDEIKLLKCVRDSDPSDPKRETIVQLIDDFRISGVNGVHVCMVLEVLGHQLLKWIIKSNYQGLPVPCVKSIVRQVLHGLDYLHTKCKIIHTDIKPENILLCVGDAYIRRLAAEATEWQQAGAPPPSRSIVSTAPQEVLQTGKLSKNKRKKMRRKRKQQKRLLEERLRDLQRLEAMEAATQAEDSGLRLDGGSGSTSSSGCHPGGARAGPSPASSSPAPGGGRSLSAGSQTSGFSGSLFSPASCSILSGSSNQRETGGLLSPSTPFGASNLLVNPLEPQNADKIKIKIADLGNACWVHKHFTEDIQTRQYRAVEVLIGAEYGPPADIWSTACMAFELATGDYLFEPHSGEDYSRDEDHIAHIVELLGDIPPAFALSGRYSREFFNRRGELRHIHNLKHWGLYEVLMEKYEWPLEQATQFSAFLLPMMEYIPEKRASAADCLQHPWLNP
Chain of Serine/threonine-protein kinase MRCK beta (Homo sapiens) (Q9Y5S2 whole entry): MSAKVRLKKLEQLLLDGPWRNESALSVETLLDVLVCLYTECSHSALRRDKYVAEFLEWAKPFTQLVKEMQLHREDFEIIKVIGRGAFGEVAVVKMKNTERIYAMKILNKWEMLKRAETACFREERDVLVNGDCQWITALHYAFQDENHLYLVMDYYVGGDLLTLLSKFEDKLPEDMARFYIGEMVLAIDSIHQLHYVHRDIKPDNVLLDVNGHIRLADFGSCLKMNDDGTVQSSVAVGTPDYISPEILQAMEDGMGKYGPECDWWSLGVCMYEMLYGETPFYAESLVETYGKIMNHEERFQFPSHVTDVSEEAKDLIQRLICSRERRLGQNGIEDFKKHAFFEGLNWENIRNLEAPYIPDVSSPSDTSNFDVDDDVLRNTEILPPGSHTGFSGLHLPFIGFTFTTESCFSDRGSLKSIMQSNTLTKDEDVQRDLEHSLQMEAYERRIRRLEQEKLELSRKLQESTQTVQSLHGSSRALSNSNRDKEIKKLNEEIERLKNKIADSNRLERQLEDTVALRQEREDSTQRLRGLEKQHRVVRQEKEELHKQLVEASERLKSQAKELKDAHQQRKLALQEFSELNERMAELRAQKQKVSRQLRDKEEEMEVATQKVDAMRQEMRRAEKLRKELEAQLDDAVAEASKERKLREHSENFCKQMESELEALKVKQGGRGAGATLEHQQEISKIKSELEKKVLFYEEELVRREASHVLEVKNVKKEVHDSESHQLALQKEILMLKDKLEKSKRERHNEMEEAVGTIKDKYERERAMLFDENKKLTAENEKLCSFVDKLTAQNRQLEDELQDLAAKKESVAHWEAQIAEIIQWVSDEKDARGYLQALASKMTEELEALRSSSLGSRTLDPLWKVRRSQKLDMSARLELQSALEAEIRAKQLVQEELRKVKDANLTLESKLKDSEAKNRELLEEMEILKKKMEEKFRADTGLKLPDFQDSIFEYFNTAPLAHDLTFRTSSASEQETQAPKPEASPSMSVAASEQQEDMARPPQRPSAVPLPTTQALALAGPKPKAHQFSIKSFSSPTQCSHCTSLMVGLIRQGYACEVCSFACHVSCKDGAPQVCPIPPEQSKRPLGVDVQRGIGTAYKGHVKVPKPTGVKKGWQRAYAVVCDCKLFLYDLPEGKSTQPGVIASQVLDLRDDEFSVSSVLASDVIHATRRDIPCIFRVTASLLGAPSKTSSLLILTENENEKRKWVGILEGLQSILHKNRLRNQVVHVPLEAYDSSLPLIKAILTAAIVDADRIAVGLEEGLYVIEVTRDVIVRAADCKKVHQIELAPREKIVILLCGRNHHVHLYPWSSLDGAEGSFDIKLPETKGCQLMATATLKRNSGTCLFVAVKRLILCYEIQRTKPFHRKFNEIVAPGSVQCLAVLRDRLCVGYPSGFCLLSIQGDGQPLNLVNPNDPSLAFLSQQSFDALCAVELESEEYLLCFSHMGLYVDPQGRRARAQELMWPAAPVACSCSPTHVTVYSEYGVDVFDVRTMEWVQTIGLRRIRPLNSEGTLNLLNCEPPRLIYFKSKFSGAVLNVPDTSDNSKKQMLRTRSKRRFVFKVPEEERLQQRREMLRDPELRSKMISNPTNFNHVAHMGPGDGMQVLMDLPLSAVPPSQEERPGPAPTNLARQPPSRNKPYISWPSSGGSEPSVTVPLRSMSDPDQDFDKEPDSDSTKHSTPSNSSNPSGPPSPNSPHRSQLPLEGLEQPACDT
Chain of Mitogen-activated protein kinase kinase kinase 9 (Homo sapiens) (P80192 whole entry, looked up): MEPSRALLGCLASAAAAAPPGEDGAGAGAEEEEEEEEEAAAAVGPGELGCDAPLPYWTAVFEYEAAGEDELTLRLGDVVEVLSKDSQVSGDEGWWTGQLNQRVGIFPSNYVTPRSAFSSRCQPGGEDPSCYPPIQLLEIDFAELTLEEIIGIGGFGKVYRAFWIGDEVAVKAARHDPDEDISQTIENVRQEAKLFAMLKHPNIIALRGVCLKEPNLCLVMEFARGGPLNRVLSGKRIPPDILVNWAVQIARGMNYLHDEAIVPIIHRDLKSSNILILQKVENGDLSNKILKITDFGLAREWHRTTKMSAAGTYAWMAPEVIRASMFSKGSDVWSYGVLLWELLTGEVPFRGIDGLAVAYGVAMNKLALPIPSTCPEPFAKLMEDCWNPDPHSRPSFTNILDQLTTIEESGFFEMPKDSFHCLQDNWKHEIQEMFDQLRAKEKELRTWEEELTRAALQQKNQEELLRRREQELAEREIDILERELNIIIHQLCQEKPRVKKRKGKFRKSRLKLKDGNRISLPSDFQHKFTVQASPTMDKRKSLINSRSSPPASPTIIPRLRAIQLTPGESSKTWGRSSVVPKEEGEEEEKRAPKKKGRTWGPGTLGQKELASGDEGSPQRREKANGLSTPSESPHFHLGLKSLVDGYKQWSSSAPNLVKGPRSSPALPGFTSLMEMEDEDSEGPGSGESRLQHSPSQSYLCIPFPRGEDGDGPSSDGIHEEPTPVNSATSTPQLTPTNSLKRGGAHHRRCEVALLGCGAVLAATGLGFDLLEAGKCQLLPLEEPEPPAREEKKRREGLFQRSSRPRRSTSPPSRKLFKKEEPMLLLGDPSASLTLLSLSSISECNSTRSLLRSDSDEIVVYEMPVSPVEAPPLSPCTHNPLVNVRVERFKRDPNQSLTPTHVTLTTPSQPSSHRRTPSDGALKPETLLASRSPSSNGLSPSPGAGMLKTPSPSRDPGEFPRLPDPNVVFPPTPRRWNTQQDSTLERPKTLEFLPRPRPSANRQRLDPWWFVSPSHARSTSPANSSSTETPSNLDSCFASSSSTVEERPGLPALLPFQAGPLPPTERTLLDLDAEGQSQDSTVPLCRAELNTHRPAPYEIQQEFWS

As to `CC#CC(=O)Nc1cc2c(Nc3ccc(F)c(Cl)c3)ncnc2cn1`, the residual activity in assay [1] is 77%; in assay [2], 140%; in assay [3] it was 97%; in assay [4] it was 90%; in [5], 73%; in assay [6], 110%. In addition, the residual activity in assay [7] was found to be 98%; in [8] it was 100%; in assay [9], 98%; in [10], 87%; in assay [11] it was 95%; in assay [12], 79%. The residual activity was 123% in assay [13]; 102% in assay [14]; 97% in assay [15]; 105% in assay [16]; 90% in assay [17]; 74% in [18]. Also, the residual activity is 90% in [19] and 84% in assay [20].
In the case of `COc1ccc(S(=O)(=O)N(CCO)c2ccccc2CN(C)C/C=C/c2ccc(Cl)cc2)cc1`, the residual activity in assay [1] was 99%; in assay [2], 74%; in assay [3], 101%; in assay [4], 73%; in assay [5] it was 97%; in assay [6], 41%. The residual activity in assay [7] was 99%; in assay [8] it was 92%; in assay [9], 119%; in assay [10] it was 113%; in assay [11], 98%; in assay [12] it was 78%. Also, the residual activity in assay [13] was found to be 115%; in [14], 114%; in [15], 96%; in assay [16], 85%; in assay [17], 102%; in assay [18] it was 104%. Further, the residual activity in [19] stood at 107%; in assay [20], 90%.
`c1ccc(-c2n[nH]c3c2oc2ccccc23)cc1`: the residual activity in assay [1] was found to be 76%; in assay [2] it was 89%; in [3] it was 87%; in assay [4] it was 67%; in [5], 66%; in [6], 64%. Moreover, the residual activity in assay [7] was determined as 69%; in assay [8], 39%; in assay [9], 92%; in assay [10], 116%; in [11], 98%; in assay [12], 115%. Also, the residual activity in assay [14] is 74%; in [15], 95%; in assay [16], 70%; in assay [19], 88%; in assay [20] it was 58%.
Consider `Cc1cncc2cccc(S(=O)(=O)N3CCCN(C(=O)CN)C[C@H]3C)c12`, for which the residual activity amounted to 82% in [3]; 94% in assay [5]; 99% in assay [6]; 86% in assay [7]; 62% in assay [8]; 98% in assay [9]. Further, the residual activity in [10] was determined as 99%; in [11] it was 89%; in assay [12], 80%; in assay [13], 126%; in [14] it was 54%; in assay [15], 66%. Further, the residual activity in assay [16] was found to be 37%; in assay [18], 77%; in assay [19], 87%; in [20], 75%.
On to `Nc1cccc(-c2cc3c(Oc4cccc(O)c4)ncnc3[nH]2)c1`, for which the residual activity in assay [1] is 74%; in assay [2] it was 20%; in assay [3] it was 80%; in assay [4], 70%; in [5] it was 85%; in [6], 25%. Also, the residual activity in assay [7] was determined as 7%; in assay [8], 1%; in [9], 123%; in assay [11] it was 95%; in assay [12], 84%; in assay [13] it was 98%. The residual activity was determined as 117% in assay [14]; 90% in assay [15]; 68% in assay [16]; 73% in [19]; 74% in assay [20].
On to `N#CC(C#N)=C(N)/C(C#N)=C/c1ccc(O)cc1`, for which the residual activity in assay [1] worked out at 91%; in [2], 99%; in [3], 94%; in assay [5], 68%; in assay [6], 85%; in assay [7], 99%. Also, the residual activity was 97% in [8]; 90% in [9]; 76% in [10]; 96% in [11]; 84% in assay [12]; 122% in [13]. Also, the residual activity turned out to be 92% in assay [14]; 91% in [15]; 85% in assay [16]; 119% in assay [17]; 82% in [18].
In the case of `CC(=O)c1ccc(N2CCOCC2)cc1O`, the residual activity in assay [1] was 75%; in assay [2] it was 91%; in [3], 104%; in assay [4], 96%; in [5], 83%; in [6], 85%. Moreover, the residual activity in [7] was determined as 89%; in assay [8] it was 97%; in assay [9], 105%; in assay [10], 92%; in assay [11] it was 100%; in assay [12], 83%. Moreover, the residual activity in [13] amounted to 133%; in [14], 108%; in assay [15], 92%; in [18], 88%; in [19], 85%; in assay [20] it was 96%.
